# Results reported in the supplement of paper PMC6089552.
# Screen size: about 3,200 compounds; about 300 (9.4%) showed activity. Shown is part of a subset that was picked to be rich in actives. A number with no mark means an inactive call.
# Test system: A673/TR/shEF
# Assay: cell viability (LOESS-normalised, relative to median of negative controls) (log2 ratio); higher = more viable cells (less compound effect), active = hit call of the paper (over 3 MAD below the median)
# Conditions: treatment time: 72 h
# Summary of the method: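 Viability of A673/TR/shEF Ewing sarcoma cells was determined by CellTiter-Glo luminescence. The cells, at 1,500 per well in 384-well plates, were grown with or without doxycycline from 24 h before compound addition to switch on EWS-FLI1 shRNA knockdown, then exposed for three days to library compounds at two or more concentrations or to DMSO controls. Signals were LOESS-corrected plate by plate, normalised to the negative-control median and log2-transformed.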
# [1] = 0.25 µM, library screen: screen1, EWS-FLI1 expression: high (no doxycycline)
# [2] = 0.25 µM, library screen: screen1, EWS-FLI1 expression: low (doxycycline-induced shRNA knockdown)
# [3] = 2.5 µM, library screen: screen1, EWS-FLI1 expression: high (no doxycycline)
# [4] = 2.5 µM, library screen: screen1, EWS-FLI1 expression: low (doxycycline-induced shRNA knockdown)
# [5] = 0.25 µM, library screen: screen2, EWS-FLI1 expression: high (no doxycycline)
# [6] = 0.25 µM, library screen: screen2, EWS-FLI1 expression: low (doxycycline-induced shRNA knockdown)
# [7] = 2.5 µM, library screen: screen2, EWS-FLI1 expression: high (no doxycycline)
# [8] = 2.5 µM, library screen: screen2, EWS-FLI1 expression: low (doxycycline-induced shRNA knockdown)
# [9] = 0.103 µM, library screen: screen3, EWS-FLI1 expression: high (no doxycycline)
# [10] = 0.103 µM, library screen: screen3, EWS-FLI1 expression: low (doxycycline-induced shRNA knockdown)
# [11] = 0.308 µM, library screen: screen3, EWS-FLI1 expression: high (no doxycycline)
# [12] = 0.308 µM, library screen: screen3, EWS-FLI1 expression: low (doxycycline-induced shRNA knockdown)
# [13] = 0.926 µM, library screen: screen3, EWS-FLI1 expression: high (no doxycycline)
# [14] = 0.926 µM, library screen: screen3, EWS-FLI1 expression: low (doxycycline-induced shRNA knockdown)
# [15] = 2.8 µM, library screen: screen3, EWS-FLI1 expression: high (no doxycycline)
# [16] = 2.8 µM, library screen: screen3, EWS-FLI1 expression: low (doxycycline-induced shRNA knockdown)
# [17] = 8.3 µM, library screen: screen3, EWS-FLI1 expression: high (no doxycycline)
# [18] = 8.3 µM, library screen: screen3, EWS-FLI1 expression: low (doxycycline-induced shRNA knockdown)
# [19] = 25 µM, library screen: screen3, EWS-FLI1 expression: high (no doxycycline)
# [20] = 25 µM, library screen: screen3, EWS-FLI1 expression: low (doxycycline-induced shRNA knockdown)
smiles,measurement,setting,value
O=C(O)c1ccc2c(c1)OCO2,cell viability (log2),[1],0.146
same,cell viability (log2),[2],0.102
same,cell viability (log2),[3],0.137
same,cell viability (log2),[4],0.0963
C/C(=C\c1ccc(C(=O)O)cc1)c1ccc2c(c1)C(C)(C)CCC2(C)C,cell viability (log2),[5],0.00709
same,cell viability (log2),[6],0.0496
same,cell viability (log2),[7],0.0275
same,cell viability (log2),[8],0.0889
NC1(C(=O)O)CCc2cc(C(=O)O)ccc21 (stereo not given),cell viability (log2),[5],-0.364 (active)
same,cell viability (log2),[6],0.0469
same,cell viability (log2),[7],0.0221
same,cell viability (log2),[8],0.107
C=C(C)Cn1c(COc2ccc(Cl)cc2Cl)n[nH]c1=S,cell viability (log2),[1],0.0645
same,cell viability (log2),[2],-0.015
same,cell viability (log2),[3],0.0851
same,cell viability (log2),[4],-0.014
CC(C)CC(NP(=O)(O)O[C@@H]1O[C@@H](C)[C@H](O)[C@@H](O)[C@H]1O)C(=O)NC(Cc1c[nH]c2ccccc12)C(=O)O (stereo not given in full),cell viability (log2),[5],0.0833
same,cell viability (log2),[6],0.00183
same,cell viability (log2),[7],0.149
same,cell viability (log2),[8],-0.00437
COc1cc(CN2CCN(Cc3ccccc3F)CC2)cc(OC)c1OC,cell viability (log2),[1],0.0928
same,cell viability (log2),[2],0.0533
same,cell viability (log2),[3],0.0786
same,cell viability (log2),[4],0.127
OC[C@H]1N[C@H](CO)[C@@H](O)[C@@H]1O,cell viability (log2),[5],0.176
same,cell viability (log2),[6],0.0684
same,cell viability (log2),[7],0.108
same,cell viability (log2),[8],0.0354
Cc1ccc(C(C)C)c(O)c1C(=O)O,cell viability (log2),[1],0.112
same,cell viability (log2),[2],0.00973
same,cell viability (log2),[3],0.164
same,cell viability (log2),[4],0.0715
CC(C)[C@@H]1NC(=O)[C@H](CCCCN)NC(=O)[C@@H](Cc2c[nH]c3ccccc23)NC(=O)[C@H](Cc2ccc(O)cc2)NC(=O)[C@H](C)N(C)C(=O)[C@H](Cc2ccccc2)NC1=O,cell viability (log2),[5],0.191
same,cell viability (log2),[6],0.085
same,cell viability (log2),[7],0.149
same,cell viability (log2),[8],0.111
CCC(C)C(N)C1=NC(C(=O)N[C@@H](CC(C)C)C(=O)N[C@H](CCC(=O)O)C(=O)N[C@H](C(=O)N[C@H]2CCCCNC(=O)[C@H](CC(N)=O)NC(=O)[C@@H](CC(=O)O)NC(=O)[C@H](Cc3cnc[nH]3)NC(=O)[C@@H](Cc3ccccc3)NC(=O)[C@H]([C@@H](C)CC)NC(=O)[C@@H](CCCN)NC2=O)[C@@H](C)CC)CS1 (stereo not given in full),cell viability (log2),[1],0.0992
same,cell viability (log2),[2],-0.0505
same,cell viability (log2),[3],0.131
same,cell viability (log2),[4],0.0875
CC(C)C[C@@H]1NC(=O)[C@H](CCCN)NC(=O)[C@H](C(C)C)NC(=O)[C@H](Cc2ccc(O)cc2)N[C@@H](CCC(=O)O)C(=O)N[C@@H](CC(N)=O)C(=O)[C@@H](Cc2ccccc2)NC(=O)[C@H](Cc2ccccc2)NC(=O)[C@@H]2CCCN2C(=O)[C@@H](Cc2ccccc2)NC1=O,cell viability (log2),[1],-0.767 (active)
same,cell viability (log2),[2],-0.0111
same,cell viability (log2),[3],-2.84 (active)
same,cell viability (log2),[4],-2.45 (active)
CC(C)C[C@@H]1NC(=O)[C@H](CCCN)NC(=O)[C@H](C(C)C)NC(=O)[C@@H]2CCCN2C(=O)[C@@H](Cc2ccccc2)NC(=O)[C@H](CC(C)C)NC(=O)[C@H](CCCN)NC(=O)[C@H](C(C)C)NC(=O)[C@@H]2CCCN2C(=O)[C@@H](Cc2ccccc2)NC1=O,cell viability (log2),[1],-1.96 (active)
same,cell viability (log2),[2],-0.176 (active)
same,cell viability (log2),[3],-3.79 (active)
same,cell viability (log2),[4],-0.0354
CC1=CCCC(=O)C2CC(C)(C)C2CC1 (stereo not given),cell viability (log2),[1],0.0664
same,cell viability (log2),[2],0.0572
same,cell viability (log2),[3],0.102
same,cell viability (log2),[4],0.0635
CC(=O)O[C@H]1C[C@@]2(C)[C@H](c3ccoc3)OC(=O)[C@H]3O[C@]32[C@@]2(C)C1[C@]1(C)C(C[C@H]2OC(C)=O)C(C)(C)[C@H](OC(C)=O)C[C@@H]1OC(C)=O (stereo not given in full),cell viability (log2),[1],-0.00983
same,cell viability (log2),[2],0.0592
same,cell viability (log2),[3],0.0456
same,cell viability (log2),[4],0.0721
CC(C)(C)[C@]1(O)CCN2CC3c4ccccc4CCc4cccc(c43)[C@@H]2C1 (stereo not given in full),cell viability (log2),[5],0.166
same,cell viability (log2),[6],0.165
same,cell viability (log2),[7],0.11
same,cell viability (log2),[8],0.076
CC12CCC3c4ccc(OCc5ccccc5)cc4CCC3C1C[C@@H](O)[C@@H]2O (stereo not given in full),cell viability (log2),[1],0.0858
same,cell viability (log2),[2],0.0634
same,cell viability (log2),[3],0.147
same,cell viability (log2),[4],0.17
COc1cc(NC(C)CCCN)c2ncccc2c1 (stereo not given),cell viability (log2),"0.025 µM, library screen: screen2, EWS-FLI1 expression: high (no doxycycline)",0.0561
same,cell viability (log2),"0.025 µM, library screen: screen2, EWS-FLI1 expression: low (doxycycline-induced shRNA knockdown)",-0.00137
same,cell viability (log2),[1],0.054
same,cell viability (log2),[2],0.199
same,cell viability (log2),[5],0.0891
same,cell viability (log2),[6],0.0483
same,cell viability (log2),[3],0.127
same,cell viability (log2),[4],0.305
same,cell viability (log2),[7],0.104
same,cell viability (log2),[8],-0.00544
same,cell viability (log2),"25 µM, library screen: screen2, EWS-FLI1 expression: high (no doxycycline)",-0.632 (active)
same,cell viability (log2),"25 µM, library screen: screen2, EWS-FLI1 expression: low (doxycycline-induced shRNA knockdown)",-0.0311
CCCCC1=NC2(CCCC2)C(=O)N1Cc1ccc(-c2ccccc2-c2nn[nH]n2)cc1,cell viability (log2),[9],0.107
same,cell viability (log2),[10],0.0606
same,cell viability (log2),[1],0.058
same,cell viability (log2),[2],0.0291
same,cell viability (log2),[11],-0.0112
same,cell viability (log2),[12],0.0296
same,cell viability (log2),[13],0.00566
same,cell viability (log2),[14],0.0237
same,cell viability (log2),[3],0.0857
same,cell viability (log2),[4],0.072
same,cell viability (log2),[15],0.0909
same,cell viability (log2),[16],0.0243
same,cell viability (log2),[17],0.0907
same,cell viability (log2),[18],0.057
same,cell viability (log2),[19],0.0719
same,cell viability (log2),[20],0.134
CC(C)[C@@H]1CC[C@@H](C)CC1=O,cell viability (log2),[1],0.057
same,cell viability (log2),[2],0.0478
same,cell viability (log2),[3],0.148
same,cell viability (log2),[4],0.0792
O=C(c1cc(Cc2n[nH]c(=O)c3ccccc23)ccc1F)N1CCN(C(=O)C2CC2)CC1,cell viability (log2),[9],-0.00614
same,cell viability (log2),[10],0.0146
same,cell viability (log2),[11],-0.0732
same,cell viability (log2),[12],-0.0144
same,cell viability (log2),[13],0.00937
same,cell viability (log2),[14],0.0508
same,cell viability (log2),[15],-0.137
same,cell viability (log2),[16],0.0104
same,cell viability (log2),[17],-0.158
same,cell viability (log2),[18],-0.00135
same,cell viability (log2),[19],-0.244 (active)
same,cell viability (log2),[20],-0.143 (active)
CN1CCCC(n2nc(Cc3ccc(Cl)cc3)c3ccccc3c2=O)CC1 (stereo not given),cell viability (log2),[9],0.00451
same,cell viability (log2),[10],0.0233
same,cell viability (log2),[11],0.0154
same,cell viability (log2),[12],0.0686
same,cell viability (log2),[13],0.0285
same,cell viability (log2),[14],0.0485
same,cell viability (log2),[15],0.0385
same,cell viability (log2),[16],0.0809
same,cell viability (log2),[17],0.0197
same,cell viability (log2),[18],0.0247
same,cell viability (log2),[19],-0.00429
same,cell viability (log2),[20],-0.0202
